Drawing on the supplement of paper PMC7530171, this text covers THP-1 cell loss for 15 compounds.

Structures are written as SMILES. Counter-ions that a name gives are not always drawn. ± gives the standard deviation.

The experiment concerns THP-1. Put plainly: THP-1 cell loss relative to DMSO control; higher = more host cell loss (toxicity); extreme values may be limits of the assay. Particulars: 10 µM; 4 days; infection: M. tuberculosis H37Rv. As for the experimental part: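 OICR kinase inhibitor library screened in duplicate at 10 uM against M. tuberculosis-infected THP-1 macrophages, 4 days at 37 C. THP-1 cell loss (cytotoxicity or loss of adherence) was quantified from Hoechst-stained nuclei counts by high-content imaging and normalised to the 1% DMSO control; 100 = complete loss of host cells.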
`Cc1ccccc1-n1c(Cn2nc(-c3cccc(O)c3)c3c(N)ncnc32)nc2cccc(C)c2c1=O` came in with a THP-1 cell loss of 43.9 ± 23%.
The same measure for `O=Nc1c(-c2c(O)[nH]c3cc(Br)ccc23)[nH]c2ccccc12` [6-bromoindirubin-3'-oxime]: 100%; for `N#Cc1c(NC(=O)c2cccc3ccccc23)sc2c1CCCC2`: 60.6 ± 15%; for `CCN(CC)CCCCN1c2ccccc2Oc2ccc(Cl)cc21` [10-DEBC hydrochloride]: 29.4 ± 13%.
The same measure for `CNC(=O)c1cc(Oc2ccc(NC(=O)Nc3ccc(Cl)c(C(F)(F)F)c3)c(F)c2)ccn1`: 43.8 ± 13%; for `COc1ccc2c3n(c(=NC(=O)c4cccnc4)nc2c1OC)CCN3`: 32.5 ± 0.91%.
The same measure for `O=C(CO)N1CCC(c2n[nH]c(-c3ccc(Cl)cc3)c2-c2ccncn2)CC1`: 11.1 ± 0.43%.
The compound `CS(=O)(=O)c1cccc(CNc2nc(Nc3ccc4c(c3)CCC(=O)N4)ncc2C(F)(F)F)c1` showed a THP-1 cell loss of 56.3 ± 6%.
With `O=c1cc(N2CCOCC2)oc2c(-c3ccccc3)cccc12` the figure was 59.5 ± 13%.
Consider `Cc1cc(Nc2cc(N3CCN(C)CC3)nc(Sc3ccc(NC(=O)C4CC4)cc3)n2)n[nH]1`, for which the THP-1 cell loss is 22.3 ± 16%.
`Oc1c2ccccc2c2c3c(cccc13)N=N2` registered a THP-1 cell loss of 19.8 ± 16%.
`CC(=O)c1ccc(N2CCOCC2)cc1O` registered a THP-1 cell loss of 16.46 ± 0.081%.
As for `Nc1ccc(C(=O)Nc2cccc(-c3nc(N4CCOCC4)c4oc5ncccc5c4n3)c2)cn1`, the THP-1 cell loss stood at 43 ± 2.2%.
The same measure for `CC(C)c1cc(/C=C(\C#N)C(=O)NCCCc2ccccc2)cc(C(C)C)c1O` [Tyrphostin SU 1498]: 30.1 ± 12%; for `O=C(NC(NC(=S)Nc1ccc(F)c([N+](=O)[O-])c1)C(Cl)(Cl)Cl)C(c1ccccc1)c1ccccc1` (stereo not given): 100%.
